High-throughput results from PubChem.
Compounds with a hit are over-represented: about 2.9% of the library has one in this group of screens.
pPAFAH inh: inhibitors of human plasma PAF acetylhydrolase (pPAFAH); recombinant pPAFAH, FP-rhodamine probe fluorescence polarization; Q13093; 1.5% of 330,000 active; AID 463082; inhibition, % at 3.39 µM;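 active = inhibition above the mean inhibition across the screen plus 3 SD, cut at about 25% in these data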;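 note: inhibitors block binding of the rhodamine activity-based probe so polarization drops; 0% = enzyme with DMSO and 100% = wells lacking pPAFAH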
Target sequence (Q13093 whole entry, looked up): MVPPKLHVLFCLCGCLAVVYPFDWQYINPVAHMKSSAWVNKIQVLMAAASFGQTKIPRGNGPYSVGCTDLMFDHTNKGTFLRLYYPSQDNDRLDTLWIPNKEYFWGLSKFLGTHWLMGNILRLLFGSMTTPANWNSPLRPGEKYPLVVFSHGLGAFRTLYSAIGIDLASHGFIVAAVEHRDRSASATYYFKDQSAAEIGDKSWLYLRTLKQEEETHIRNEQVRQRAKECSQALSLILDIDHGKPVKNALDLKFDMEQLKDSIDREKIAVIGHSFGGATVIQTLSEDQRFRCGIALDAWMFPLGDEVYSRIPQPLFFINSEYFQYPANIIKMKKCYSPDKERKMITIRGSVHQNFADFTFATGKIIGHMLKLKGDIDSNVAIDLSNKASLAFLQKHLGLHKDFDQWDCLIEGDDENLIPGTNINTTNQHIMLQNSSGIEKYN
PAFAH2 FP inh: inhibitors of human PAFAH2; Q99487; recombinant PAFAH2, FP-rhodamine activity probe, fluorescence polarization; inhibition, % at 3.39 µM; 0.99% of 340,000 active;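 active = inhibition above the mean over all tested compounds plus 3 SD, cut at about 30% in these data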;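 note: inhibitors block probe labeling of enzyme so polarization drops; 0% = enzyme with DMSO and 100% = wells lacking PAFAH2 protein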
PME-1 primary: PME-1 (human) inhibition; AID 2130; recombinant PME-1, FP-Rh probe fluorescence polarization; Q9Y570; inhibition, % at 5.9 µM; 0.53% of 320,000 active;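 active = inhibition above the campaign mean of all compounds plus 3 SD, cut at about 26% in these data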;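 note: competitive labeling of PME-1 active site by serine hydrolase directed probe; 0% = PME-1 with DMSO and 100% = wells lacking PME-1 enzyme; inhibitors block probe labeling so polarization falls and inhibition rises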
PAFAH1B3 inh: inhibitors of human PAFAH1B3 | recombinant PAFAH1B3, FP-rhodamine probe, fluorescence polarization | inhibition, % at 3.39 µM | 0.28% of 340,000 active | AID 492972;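 active = inhibition above the screen-wide average of all tested compounds plus 3 SD, cut at about 25% in these data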;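 note: 0% = enzyme with DMSO only and 100% = wells lacking PAFAH1B3 protein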
PAFAH1B2 inh: blocks human PAF acetylhydrolase 1b catalytic subunit 2; P68402; recombinant PAFAH1B2, FP-rhodamine activity probe, fluorescence polarization; inhibition, % at 3.39 µM; 1.2% of 340,000 active; AID 492953;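 active = inhibition above the mean of all tested compounds plus 3 SD, cut at about 24% in these data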;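 note: 0% = enzyme with DMSO and 100% = wells lacking PAFAH1B2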
Fam108B counter: Fam108B inhibition, counter-screen for RBBP9 inhibitors; 0.33% of 300,000 active; AID 1947; recombinant Fam108B, FP-Rh probe fluorescence polarization; inhibition, % at 9.51 µM;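 active = inhibition above the screen mean inhibition plus 3 SD, computed separately per campaign, cut at about 18% in these data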;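 note: inhibitors lower polarization as less probe binds the enzyme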
pPAFAH FP conf: pPAFAH (human) inhibition, confirmed; shares compounds with pPAFAH inh; recombinant pPAFAH, FP-Rh probe fluorescence polarization; inhibition, % at 3.39 µM; 72% of 2,300 active; AID 463230;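 active = mean inhibition of the triplicate above the hit cutoff set for the earlier primary screen, cut at about 25% in these data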;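 note: 0% = enzyme with DMSO and 100% = wells lacking pPAFAH enzyme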
Numbers without * were called inactive; . = no result shown.

SMILES	pPAFAH inh	PAFAH2 FP inh	PME-1 primary	PAFAH1B3 inh	PAFAH1B2 inh	Fam108B counter	pPAFAH FP conf
CNc1ccc(Br)cc(C(=O)/C=C/c2cccc(OC)c2)c1=O	36*	27	13	11	-3	3	24
CC(=O)Nc1cccc2ncccc12	55*	0	2	3	-1	-1	7
CCCC(=O)OCC(=O)Nc1ccc(OC(F)F)cc1	4	7	0	1	-1	0	.
COc1ccc(C(=O)OCC(=O)Nc2sccc2C(N)=O)cc1OC	3	22	-5	1	9	1	.
COc1ccccc1-c1nc2c3ccccc3nc(=S)n2[nH]1	5	-3	-5	7	-2	2	.
Cc1ccc(NS(=O)(=O)c2ccc(Cl)c(N=Nc3c(O)[nH]c(=O)[nH]c3=O)c2)cc1Cl	89*	41*	.	26*	16	.	89*
CCOc1ccccc1NC(=O)c1cccc(NC(=O)C2CCCC2)c1	3	-3	0	4	6	-4	.
Cc1cccc(NS(=O)(=O)c2ccc(C)c(C(=O)OCC(=O)Nc3cc(C)on3)c2)c1	68*	-6	-3	5	4	-2	62*
Cc1cc(=O)[nH]c(SCC(=O)Nc2nc(-c3ccccc3)cs2)n1	4	8	-2	8	4	1	.
O=S(=O)(c1ccc2[nH]c3c(c2c1)CCCC3)N1CCCCC1	14	7	4	5	5	1	.
O=c1[nH]ccc2c(O)cccc12	0	4	-6	1	-2	2	.
Cn1cccc1/C=N/NC(=O)c1ccccn1	4	2	1	4	4	2	.
CN(C)c1ccc(O)c2c1CC1CC3[C@@H](N(C)C)C(=O)C(C(N)=O)=C(O)[C@]3(O)C(=O)C1=C2O (stereo partly specified)	53*	33*	-6	29*	12	15	8
COc1cc(/C=C2/SC(=S)N(Cc3ccccc3)C2=O)ccc1OCC(=O)O	49*	5	-13	-4	2	-12	28*
COc1cc(/C=C2\CC/C(=C\c3cc(OC)c(O)c(OC)c3)C2=O)cc(OC)c1O	42*	1	-7	2	17	-6	39*
Cc1ccc(CC(=O)NCc2ccc(F)cc2)cc1	2	3	1	0	4	-3	.
O=C(N/N=C/c1ccccc1)c1ccc(-c2ccccc2)cc1	69*	-10	-11	0	0	-3	6
CCO[C@H]1OC(C(=O)O)=C[C@@H](c2coc3ccccc3c2=O)[C@@H]1CCCO	5	6	0	-1	1	9	.
CCOc1ccc(-n2c(=O)c3c4c(sc3n(CC(=O)NCc3ccco3)c2=O)CCC4)cc1	-19	-47	-65	-32	-19	-70	.
CCN(CC)CCCNC(=O)Cn1nc([N+](=O)[O-])c(Cl)c1C	2	0	-1	1	2	-1	.
COc1ccc(C(C)=O)cc1COC(=O)c1ccc2c(c1)OCCO2	3	3	-1	6	-1	.	.
COc1ccc(-c2coc3cc(OC(=O)N4CCOCC4)ccc3c2=O)cc1	51*	7	6	5	-8	-2	43*
COc1ccc(C(=O)N/N=C/c2ccc(OC)c(COc3ccccc3)c2)cc1	8	1	-7	-1	-2	-1	.
CCCCc1cc(=O)oc2c(CN3CCCC3)c(O)ccc12	-3	0	2	4	4	-3	.
O=C(CN1C(=O)/C(=C/c2ccco2)SC1=S)NC1CCS(=O)(=O)C1 (stereo unspecified)	38*	20	-24	16	4	8	1
SMILES	pPAFAH inh	PAFAH2 FP inh	PME-1 primary	PAFAH1B3 inh	PAFAH1B2 inh	Fam108B counter	pPAFAH FP conf
CN(C)c1ccc(C(=O)OCC(=O)NCCC2=CCCCC2)cc1	38*	80*	2	-1	1	-3	24
O=C(O)C1Nc2c(Cl)cc(Cl)c(Cl)c2C2C=CCC12 (stereo unspecified)	41*	55*	18	9	11	15	33*
O=C1/C(=C/c2ccco2)Oc2c1ccc(O)c2CN1CCCCC1	37*	10	-22	17	4	2	8
COc1ccc(S(=O)(=O)Nc2ccc(F)cc2)cc1N(C)S(=O)(=O)c1ccc(Cl)cc1	38*	6	4	3	-2	-1	35*
COc1ccc2[nH]c(=O)c(CN(C3CCCCC3)C(c3nnnn3Cc3ccco3)C(C)C)cc2c1 (stereo unspecified)	36*	0	1	-6	-1	-5	28*
Cc1ccc(/C=C2\SC(=S)N(CCCC(=O)Nc3ccccc3C(=O)O)C2=O)cc1	1	29	5	3	19	-1	.
Cc1[nH]n(-c2nc(-c3ccccc3F)cc(=O)[nH]2)c(=O)c1CCO	41*	3	1	-3	2	-4	6
Cc1cc(/C=C2\SC(=S)NC2=O)c(C)n1-c1ccc(O)cc1	35*	21	-7	12	12	9	45*
Cc1cc(=O)n2[nH]c(-c3ccsc3-n3c(C)ccc3C)cc2n1	42*	40*	-3	10	9	7	11
CCOC(=O)Cc1cc(=O)n(-c2nc3ccccc3s2)[nH]1	41*	31*	8	4	1	7	-3
CCNc1ccc(Br)cc(C(=O)/C=C/c2ccc(Cl)cc2)c1=O	53*	28	10	11	7	11	27*
CCCc1ccc(C(C)NC(=S)NCc2ccc(F)cc2)cc1 (stereo unspecified)	4	-7	-3	5	15	-10	.
O=c1cc(-c2ccccc2)nc2c(-c3ccccc3)c(C(F)(F)F)[nH]n12	45*	.	13	.	.	2	54*
Cc1cccc(NC(=O)CCC(=O)N2CCOCC2)n1	-2	2	1	6	9	.	.
COc1cc2c(ccc3cc(OC)c(OC)c(O)c32)cc1O	39*	15	2	23	13	5	22
O=[N+]([O-])c1cc(-c2ccc(/C=N/c3nc4ccccn4c3-c3ccco3)o2)ccc1Cl	35*	19	2	13	7	8	14
O=C(CCO)c1ccc(O)cc1	37*	14	5	11	7	-1	17
Cn1c(=O)c2c(nc(Oc3ccccc3Br)n2C)n(C)c1=O	.	7	.	7	3	.	.
O=C(Cc1cnn(-c2ccccc2)c1)c1ccc(O)c(O)c1O	73*	22	-12	5	0	3	54*
COc1ccc(CNC(=O)N2CCN(c3ccccc3OC)CC2)cc1	1	-2	5	9	4	5	.
